{"source": "ChEMBL document CHEMBL3988442", "about": "“University of Dundee, Small-Polar-MMV Screening Library” (2021)", "note": "Hit rate of the full screen: of about 48,000 compounds, about 13,000 (27%) showed an effect of 50% or more. This is one part of the list.", "data": [{"tested_on": "Wolbachia pipientis", "assay": "Anti-Wolbachia Cell-Based Screen", "format": "functional", "design": "scale not given: in the data most compounds retested in dose-response had high values", "conditions": "5 µM", "units": {"Percent Effect": "%"}, "values": [{"smiles": "Cc1cnn(C2CN(CC(O)COCc3ccc4c(c3)OCO4)C2)c1", "note": "(stereo unspecified)", "Percent Effect": -34.94}, {"smiles": "COc1cccc(N2CC3(CCN(c4cc(OC)ncn4)C3)CC2=O)c1", "note": "(stereo unspecified)", "Percent Effect": -36.15}, {"smiles": "COc1ccc(OCC(=O)NS(=O)(=O)c2ccc(Cl)s2)cc1", "Percent Effect": 9.961}, {"smiles": "Cc1ccc(CSc2ncc(Br)c(C(=O)O)n2)cc1", "Percent Effect": 104.9}, {"smiles": "COCCNC(=O)[C@]12COC[C@H]1CN(c1cc(OC)ncn1)C2", "Percent Effect": -2.209}, {"smiles": "CCN(C(=O)COC)C(c1cccnc1)c1ccc2c(c1)CCO2", "note": "(stereo unspecified)", "Percent Effect": 2.856}, {"smiles": "COc1cc(OC)cc(N2CCC(NCc3ccsc3)C2=O)c1", "note": "(stereo unspecified)", "Percent Effect": -5.145}, {"smiles": "CC(C)CN1CC(C(=O)NCCc2ccc(OC(F)F)cc2)CC1=O", "note": "(stereo unspecified)", "Percent Effect": -18.94}, {"smiles": "Cc1nc(-c2cc(Cl)cc3c2OC(CN)C3)c[nH]1", "note": "(stereo unspecified)", "Percent Effect": -15.93}, {"smiles": "c1ccc(-c2nc(CN3CCn4c(nnc4C4CC4)C3)cs2)cc1", "Percent Effect": 1.064}, {"smiles": "Cc1nn(C)c(C)c1CNC1CCOc2ccccc21", "note": "(stereo unspecified)", "Percent Effect": -9.351}, {"smiles": "CCc1[nH]c2c(CNC(=O)C3CCCN(C)C3)cc(C)cc2c1C", "note": "(stereo unspecified)", "Percent Effect": -27.93}, {"smiles": "O=C(O)c1ccc(F)c(S(=O)(=O)Nc2ccc(-n3cccn3)c(Cl)c2)c1", "Percent Effect": -11.53}, {"smiles": "Cn1nccc1CNC(=O)NC1CCN(c2ncccc2Cl)C1", "note": "(stereo unspecified)", "Percent Effect": -9.354}, {"smiles": "Cc1cnn(CC2CCN(CC(O)c3ccccc3F)CC2)c1", "note": "(stereo unspecified)", "Percent Effect": -4.357}, {"smiles": "CN(C)S(=O)(=O)N1CC(c2ccnc(Nc3ccccn3)n2)C1", "Percent Effect": 81.46}, {"smiles": "CO[C@H]1CCN(c2nnc(C)s2)C[C@@H]1Cc1cccc(C)c1.O=C(O)C(F)(F)F", "Percent Effect": 71.03}, {"smiles": "Cc1cc(C)c(C(=O)NCCNc2ncnc3ccccc23)c(=O)[nH]1", "Percent Effect": -7.4}, {"smiles": "Cc1cccc(C(=O)N2CCCN(CCc3scnc3C)CC2)c1", "Percent Effect": -3.968}, {"smiles": "Cc1nc(NC(=O)c2c(-n3cnnn3)sc3c2CCCC3)sc1C", "Percent Effect": 119.6}, {"smiles": "COC(=O)N1CCCC(C(=O)N2CCCCC2)C1", "note": "(stereo unspecified)", "Percent Effect": -8.373}, {"smiles": "CCOC(=O)c1ccc(NC(=O)c2cc3c([nH]c2=O)CCCC3)cc1", "Percent Effect": -8.889}, {"smiles": "NC(=O)CCn1ccc(NC(=O)C2(c3ccc(F)cc3)CCC2)n1", "Percent Effect": -29.44}, {"smiles": "Cc1[nH]c(-c2ccccc2)nc1C(=O)N1CC[C@H](CO)[C@@H](O)C1", "Percent Effect": 5.886}, {"smiles": "Cn1ccc(CNC(=O)N2CCC(C3(C)OCCO3)CC2)c1", "Percent Effect": 7.37}, {"smiles": "CCc1ocnc1C(=O)N1CCC(n2cc(-c3ccsc3)nn2)CC1", "Percent Effect": -3.384}, {"smiles": "O=C(O)C(F)(F)F.O=C1[C@H]2CN(CC3CCOCC3)C[C@H]2CN1Cc1cccc(F)c1", "Percent Effect": -3.595}, {"smiles": "CCCOCC(=O)N1CCC2(CC1)c1nc[nH]c1CCN2S(C)(=O)=O", "Percent Effect": -9.401}, {"smiles": "CC(C)N(C)Cc1cnc2n1CCN(Cc1ccc(F)cc1)C2.O=C(O)C(F)(F)F.O=C(O)C(F)(F)F", "Percent Effect": 108.1}, {"smiles": "c1ccc(C2(NCC3CNc4ccnn4C3)CCC2)cc1", "note": "(stereo unspecified)", "Percent Effect": 81.61}, {"smiles": "CC1CN(c2ncccc2C(=O)Nc2cccc3c2CCCC3)CCN1", "note": "(stereo unspecified)", "Percent Effect": 121.2}, {"smiles": "CN1CC[C@]2(CN(Cc3cccs3)C[C@H]2c2ccccc2)C1=O", "Percent Effect": -2.755}, {"smiles": "O=C(O)C(F)(F)F.O=C(c1cnoc1)N1CCC[C@]2(C[C@@H](OCc3ccccn3)CO2)C1", "Percent Effect": 20.74}, {"smiles": "O=C(NCc1nnc2ccccn12)N1CCOC(c2cccs2)C1", "note": "(stereo unspecified)", "Percent Effect": -3.405}, {"smiles": "COc1ccc(-c2cnc(CN3CCCC3Cn3cncn3)o2)cc1", "note": "(stereo unspecified)", "Percent Effect": -4.543}, {"smiles": "N#CCCN1CCN(S(=O)(=O)c2ccc(Cl)s2)CC1", "Percent Effect": 101.8}, {"smiles": "CCn1ccnc1CN1CCCn2nc(CNC(=O)C3CCC3)cc2C1", "Percent Effect": 17.11}, {"smiles": "COCCN1CCCC(O)(CN2CCN(c3cnccn3)CC2)C1=O", "note": "(stereo unspecified)", "Percent Effect": -3.22}, {"smiles": "Cc1cnc(C(=O)N2CCOCC2C)cn1", "note": "(stereo unspecified)", "Percent Effect": 99.05}, {"smiles": "Cc1nn(C)c(C)c1C1COCCN1C(=O)c1ccccc1", "note": "(stereo unspecified)", "Percent Effect": -4.407}, {"smiles": "Cc1cc(C)c2cc(CNC3CCCCC3)c3nn(C)c(=O)n3c2c1", "Percent Effect": 108.3}, {"smiles": "Cc1ccc(N2C[C@H](C(=O)NCC3CC3)[C@@H]3CCO[C@@H]3C2)nn1.O=C(O)C(F)(F)F", "Percent Effect": 0.6774}, {"smiles": "Cn1ccc(CN2CCC(c3ccccc3)CC2)cc1=O", "Percent Effect": 1.288}, {"smiles": "CS(=O)(=O)N1CC[C@H]2O[C@@H](C(=O)NCc3ccco3)CC[C@H]21", "Percent Effect": -0.8352}, {"smiles": "CC(=O)N1C[C@@H](F)[C@@H](OCc2nc3cc(C)c(C)cc3[nH]2)C1", "Percent Effect": -18.48}, {"smiles": "Cc1nonc1NC(=O)C1SCCc2sccc21", "note": "(stereo unspecified)", "Percent Effect": -12.22}, {"smiles": "Cc1cnn(CCNCC(=O)NCC2(c3ccccc3)CC2)c1", "Percent Effect": 75.55}, {"smiles": "CCN(C(=O)NCCc1ccc(C)cc1C)C(C)CS(C)(=O)=O", "note": "(stereo unspecified)", "Percent Effect": -11.16}, {"smiles": "CCC(=O)Nc1cccc(OCC(=O)N[C@@H]2C[C@H]3CC[C@@H]2C3)c1", "Percent Effect": 110}, {"smiles": "O=C(C1CCC2(CCN(c3nncs3)CC2)C1)N1CCCC1", "note": "(stereo unspecified)", "Percent Effect": -10.32}, {"smiles": "Fc1ccc(C2CN(CCc3ccncc3)CCO2)cc1", "note": "(stereo unspecified)", "Percent Effect": 89.73}, {"smiles": "CN1CC2(CCCN(Cc3cccc(CCN)c3)C2)OC1=O", "note": "(stereo unspecified)", "Percent Effect": 105.3}, {"smiles": "CN1CCN(S(=O)(=O)N2CCCCC2CCc2ccc(O)cc2)CC1", "note": "(stereo unspecified)", "Percent Effect": -0.6049}, {"smiles": "O=C(C1CC1)N1CC[C@@H]2[C@H](CC1)N(Cc1cccnc1)CCS2(=O)=O.O=C(O)C(F)(F)F.O=C(O)C(F)(F)F", "Percent Effect": 101.3}, {"smiles": "CO[C@@H]1CCN(S(=O)(=O)c2cccs2)[C@H]1Cc1cccnc1.O=C(O)C(F)(F)F", "Percent Effect": 5.775}, {"smiles": "O=C(NCCOc1ccc(F)c(F)c1)NCc1cccc(CO)c1", "Percent Effect": -4.638}, {"smiles": "Cc1ccccc1CN1C[C@@H]2OCC(=O)N(CC(N)=O)[C@@H]2C1", "Percent Effect": -9.838}, {"smiles": "O=C(c1ccc2sccc2c1)N1CCC(C(=O)O)(n2cccn2)CC1", "Percent Effect": -6.348}, {"smiles": "O=C(c1cccs1)N1C[C@H]2CC[C@@]3(N=C(c4ccccc4)NC3=O)[C@H]2C1", "Percent Effect": 7.494}, {"smiles": "Cc1ccc(CNCCN2CCOCC2)o1", "Percent Effect": 131.7}, {"smiles": "CCC(=O)Nc1cccc(OCC(=O)N(C)Cc2nc(C)c[nH]2)c1", "Percent Effect": -12.77}, {"smiles": "CN(Cc1cccc(F)c1)C(=O)c1ccncc1Cl", "Percent Effect": -2.45}, {"smiles": "Cc1nc2c(c(NCC(O)C(F)(F)F)n1)CCNCC2", "note": "(stereo unspecified)", "Percent Effect": -4.402}, {"smiles": "Cc1nc2c(c(C)c1CC(=O)NCc1ccccc1F)c(=O)[nH]n2C", "Percent Effect": 107.2}, {"smiles": "N[C@@H]1c2ccccc2C2(CCN(C(=O)c3ccc(Cl)cn3)CC2)[C@H]1O", "Percent Effect": 2.711}, {"smiles": "CCC(CC)CNC(=O)N(C)C(C)c1ccccn1", "note": "(stereo unspecified)", "Percent Effect": -0.07078}, {"smiles": "CCN(Cc1nnsc1Cl)C(C)c1ccc(C#N)cc1", "note": "(stereo unspecified)", "Percent Effect": 1.58}, {"smiles": "Cn1nc(C2CCCN(C(=O)Cc3ccsc3)C2)c2nccnc21", "note": "(stereo unspecified)", "Percent Effect": -16.9}, {"smiles": "c1ccc2c(Cc3nnc([C@H]4CCN(C5CCC5)C4)o3)c[nH]c2c1", "Percent Effect": -3.783}, {"smiles": "O=C(c1ccccn1)N1CCN(C(c2ccccc2)C(F)(F)F)CC1", "note": "(stereo unspecified)", "Percent Effect": 20.54}, {"smiles": "CCOc1ccccc1C(CC(=O)Nc1nc(C)cs1)NC(C)=O", "note": "(stereo unspecified)", "Percent Effect": 0.8837}]}]}
